# Assay results taken from PubChem BioAssay (NCI).
# Compounds without any hit were thinned out: in the full panel of roughly 83,000, 20% have a hit.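 96-well plates, one dose, 48 hours. Percent growth reported; active if below 10.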 Values without a mark were called inactive. Activity calls are given as the source filed them.
# Test system: HL-60(TB) leukemia
# Experiment: NCI-60 one-dose screen, 48 h (100 = growth as untreated, 0 = no growth, -100 = all killed)
# Details: 10 µM unless noted
row,Compound,growth
1,CCOC(=O)C1=C(Nc2ccc(Br)cc2)C(=O)N(CC)C1,104%
2,O=S(=O)(Nc1cc(Sc2cccc3cccnc23)c(O)c2ccccc12)c1ccccc1,-21% (active)
3,COC(=O)c1c(C)nc(C)c2c1C(=O)C=C(NCc1ccccc1)C2=O,81.8%
4,COc1ccc(-c2cnnc3c(-c4cccc(C(F)(F)F)c4)cnn23)cc1,60.2%
5,COC(=O)c1cccc2c1N(C)c1c(cccc1C(=O)OC)CC2,71.6%
6,CC(C)(c1ccccc1)c1cc(O)c(C(C)(C)c2ccccc2)cc1O,-6.95% (active)
7,Cn1c(N)c(N=Nc2ccc(S(=O)(=O)Nc3nccs3)cc2)c(=O)n(C)c1=O,94.6%
8,COc1cc(/C=C/CO)cc(OC)c1O[C@@H]1O[C@H](CO)[C@@H](O)[C@H](O)[C@H]1O,85.9%
9,CCN(CC)CCNC(=O)n1cc(-c2ccncc2)c(-c2ccc(Cl)c(OC)c2)n1,95.9%
10,O=Cc1cc2ccccc2nc1Oc1ccc(C(F)(F)F)cc1,92%
11,NC(=S)N/N=C/c1cn(-c2ccccc2)nc1-c1cc2ccccc2oc1=O,20.4%
12,Nc1c(C(=O)Nc2ccccn2)sc2nc3c(cc12)CCCCC3,-9.45% (active)
13,O=C1NCC2CCCC1C2 (stereo not given),98.6%
14,Cc1scc2c1N(C(=O)CN1CCN(C)CC1)c1ccccc1NC2=O,121%
15,C=C1C(=O)O[C@H]2[C@H]1CC/C(C=Nc1c(N)cc(F)cc1Br)=C\CC[C@@]1(C)O[C@@H]21,37.1%
16,COc1ccc(/C=C/c2nc(Nc3cccc(NC(C)=O)c3)c3ccccc3n2)cc1,78.5%
17,O=C1O[C@@H](c2ccccc2Cl)[C@@H]2c3cc4c(cc3CCN12)OCO4,92.1%
18,COc1ccc(CNC(=O)c2c(C)n([O-])c3cc(F)c(F)cc3[n+]2=O)cc1,101%
19,CCOC(=O)C1=C(C)NC(SCc2cc(=O)oc3ccc(F)cc23)=N[C@@H]1c1cccc2ccccc12,78.4%
20,CCN(CC)CC#CCOC(=O)[C@]1(C)CCC[C@]2(C)c3ccc(C(C)C)cc3CC[C@@H]12,63.6%

row,Compound,growth
1,C/C(=C\C(=O)c1ccc(Cl)cc1)c1ccc(Cl)cc1,92.5%
2,CC(=O)OC1Oc2cc(C)c(C)cc2-c2oc(=O)c(-c3cc4ccccc4oc3=O)cc21 (stereo not given),93.4%
3,CN(C)S(=O)(=O)c1ccc(S(=O)(=O)Nc2cccc(Cl)c2N2CCCCC2)cc1,76.7%
4,O=C(CSc1nc2sc3c(c2c(=O)n1-c1ccccc1)CCCCC3)N/N=C/c1cccc([N+](=O)[O-])c1,103%
5,NNc1ccc(Cl)cc1Cl,8.29% (active)
6,N=C(N)c1ccc(-c2ccc(-c3cc(Cl)cc(Cl)c3)s2)s1,-67.9% (active)
7,CC(C)OP(=O)(O)c1ncc(-c2ccc(C(F)(F)F)cc2)c(NC2CCCCCC2)n1,44.4%
8,O=C(CCc1nnc(Cn2ccnc2)o1)c1nc2ccccc2[nH]1,106%
9,Cc1ccc(NC(=O)c2sc3nc4c(cc3c2N)C(=O)CCC4)cc1Cl,106%
10,CN(C)c1ccc(/C=C(\C#N)c2nc3ccccc3c(=O)[nH]2)cc1,108%
11,COc1cc(CCNc2nc3cc(N)cc(N)c3nc2-c2ccccc2)cc(OC)c1,-66.1% (active)
12,O=C(C1=Cc2cc3ccccc3n2Cc2cnnn21)c1ccc(F)cc1,98%
13,Cc1cc(NC(=O)C2c3ccccc3C(=O)N(CC(C)C)C2c2cccs2)no1 (stereo not given),0.0249% (active)
14,C#Cc1ccc(-n2c(/C=C/c3ccc(O)c(OC)c3)nc3ncccc3c2=O)cc1,84.7%
15,CCN1CCN(CC(=O)Nc2nc3ccc(NCc4ccc(C)cc4)cc3s2)CC1,32.5%
16,CC/C=C\C[C@H](F)C/C=C1/C(=O)C=C[C@@H]1C/C=C\CCCC(=O)O,-16.1% (active)
17,C=C(C)[C@@H]1CC[C@]2(C(=O)NCCCO)CC[C@]3(C)[C@H](CC[C@@H]4[C@@]5(C)CCCNC(C)(C)[C@@H]5CC[C@]43C)[C@@H]12,34.1%
18,O=C(Oc1ccc(CCl)cc1)c1ccccc1,-44.6% (active)
19,O=C(Nc1nc(Cl)nc(Nc2ccc(N3CCOCC3=O)cc2)n1)c1ccc(Cl)s1,68.7%
20,Cn1c(C#N)ccc1-c1ccc(F)c(NC(=O)c2ccc(F)cc2)c1,60%
